{"source": "PubChem BioAssay (NCATS)", "key": {"[1]": {"test": "Validation of Assay for Modulators of Lamin A Splicing (AID 1459; active = well fitted curve in the direction sought with a large enough effect in the signal ratio; the % refers to the signal ratio;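 note: cells exposed to compound for two days before reading; ratio rise marks activators and ratio drop marks inhibitors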)", "method_in_brief": "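Splicing correction read as GFP (500-530 nm) over DsRed2 (575-640 nm) object intensity after 48 h compound exposure of reporter HeLa S3 clones (600 cells/well, 2% FBS medium); ancitabine and cycloheximide titrations, 0.5% DMSO as vehicle.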"}, "[2]": {"target": "DNA repair nuclease/redox regulator APEX1 (Homo sapiens) (UniProt P27695)", "sequence (P27695 whole entry, looked up)": "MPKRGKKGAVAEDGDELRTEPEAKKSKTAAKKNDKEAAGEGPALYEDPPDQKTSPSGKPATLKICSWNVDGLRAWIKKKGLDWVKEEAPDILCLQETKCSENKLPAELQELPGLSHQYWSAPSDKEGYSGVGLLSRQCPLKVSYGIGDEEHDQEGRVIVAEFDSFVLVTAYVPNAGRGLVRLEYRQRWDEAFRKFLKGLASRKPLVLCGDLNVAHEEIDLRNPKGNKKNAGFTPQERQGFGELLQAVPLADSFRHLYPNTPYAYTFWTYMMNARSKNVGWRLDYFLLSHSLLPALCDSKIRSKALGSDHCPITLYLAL", "test": "qHTS Validation Assay for Inhibitors of the Human Apurinic/apyrimidinic Endonuclease 1 (APE1) (AID 1705;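 note: TAMRA fluorescence gain over two minutes as APE1 cuts a quenched THF abasic duplex; series mostly up to about 57 µM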)", "method_in_brief": "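Activity read as rising fluorescence (598 nm emission, 525 nm excitation) from incision of a TAMRA/BHQ-2 duplex carrying a THF abasic site (50 nM). Compound and enzyme sat 15 min at RT before substrate start; signal change between first and third 60-s reads.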"}, "[3]": {"test": "Counterscreen for APE1 Inhibitors: Fluorescent Dye Displacement Validation Assay (AID 1707)", "method_in_brief": "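Counterscreen flags promiscuous DNA binders: compounds displacing ThO from duplex DNA (abasic THF site, 50 nM) reduce 540 nm emission (480 nm excitation). ThO 250 nM final; Tris-HCl pH 7.5 with NaCl, MgCl2 and Tween-20.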"}, "[4]": {"target": "Endonuclease 4 (Escherichia coli (strain K12)) (UniProt P0A6C1)", "test": "Counterscreen for APE1 Inhibitors: qHTS Validation Assay for Inhibitors of Endonuclease IV (AID 1708)", "method_in_brief": "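The reaction buffer contained 50 mM Tris-HCl pH 7.5, 50 mM NaCl, 2 mM MgCl2, 1 mM DTT and 0.01% Tween-20. Incision of a 50 nM fluorophore/quencher THF substrate by 2 nM enzyme was measured kinetically.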"}, "[5]": {"test": "qHTS for differential inhibitors of proliferation of Plasmodium falciparum line 3D7 (AID 1876);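 note: parasite growth measured after three days of culture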"}, "[6]": {"test": "qHTS for differential inhibitors of proliferation of Plasmodium falciparum line D10 (AID 1877);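 note: parasites grown with compound for 72 h before DNA staining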"}, "[7]": {"test": "qHTS for differential inhibitors of proliferation of Plasmodium falciparum line HB3 (AID 1886);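 note: parasites grown with compound for 72 h before SYBR Green readout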", "conditions": "Potency: Plasmodium falciparum HB3 proliferation inhibition"}, "[8]": {"test": "qHTS Assay for Modulators of Human Peripheral Myelin Protein 22 (PMP22) Expression/Activity (AID 1967; active = well fitted curve in the direction sought with a large enough effect in the signal ratio; the % refers to the signal ratio)", "method_in_brief": "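Readout is the corrected green/red luminescence ratio after 24 h compound exposure, normalised to untreated cells (0%). Engineered MSC80 mouse Schwann cells express green luciferase from the mouse Pmp22 promoter and red luciferase from EF-alpha as internal control.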"}, "[9]": {"target": "Ferritin light chain (Equus caballus) (UniProt P02791)", "sequence (P02791 2-175 limits assumed)": "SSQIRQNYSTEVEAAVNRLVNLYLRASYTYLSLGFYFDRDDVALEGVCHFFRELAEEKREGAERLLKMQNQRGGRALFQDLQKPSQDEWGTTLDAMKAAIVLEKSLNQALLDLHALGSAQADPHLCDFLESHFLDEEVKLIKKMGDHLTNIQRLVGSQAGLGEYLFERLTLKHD", "test": "qHTS Validation Assay for Identification of Novel General Anesthetics (AID 2323); note: series mostly up to about 77 µM", "method_in_brief": "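Competitive displacement of the profluorescent anesthetic 1-AMA (50% saturated, PBS) from 10 uM apoferritin, 10 min, room temperature. Activity is normalized 380/535 nm fluorescence; concentration-response fitted with a four-parameter Hill equation.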"}, "[10]": {"target": "ATP-dependent DNA helicase Q1 (Homo sapiens) (UniProt P46063)", "sequence (P46063 whole entry, looked up)": "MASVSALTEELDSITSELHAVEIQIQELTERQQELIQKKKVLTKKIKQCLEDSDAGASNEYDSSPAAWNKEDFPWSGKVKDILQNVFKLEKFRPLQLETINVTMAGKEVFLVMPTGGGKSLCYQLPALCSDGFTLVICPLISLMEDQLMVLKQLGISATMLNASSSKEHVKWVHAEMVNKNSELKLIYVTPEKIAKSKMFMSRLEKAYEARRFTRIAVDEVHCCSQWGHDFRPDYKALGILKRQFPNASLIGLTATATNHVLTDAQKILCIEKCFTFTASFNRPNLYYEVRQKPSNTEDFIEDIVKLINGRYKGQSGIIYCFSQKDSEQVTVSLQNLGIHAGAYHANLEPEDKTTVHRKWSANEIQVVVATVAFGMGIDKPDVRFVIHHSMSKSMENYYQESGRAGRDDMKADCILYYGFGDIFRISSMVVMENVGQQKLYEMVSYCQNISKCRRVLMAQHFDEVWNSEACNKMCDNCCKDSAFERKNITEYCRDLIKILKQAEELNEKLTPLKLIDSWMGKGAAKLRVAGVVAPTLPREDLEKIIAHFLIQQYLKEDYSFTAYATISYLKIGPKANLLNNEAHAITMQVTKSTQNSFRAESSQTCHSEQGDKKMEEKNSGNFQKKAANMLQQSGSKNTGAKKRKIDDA", "test": "qHTS Validation Assay for Inhibitors of RecQ-Like Dna Helicase 1 (RECQ1) (AID 2353)", "method_in_brief": "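RECQ1T1 50 nM; forked duplex (20 bp + 30-nt ss tails) 200 nM, ATP 2 mM final; pH 8.0, 2 mM MgCl2, 2.5 ug/ml poly(dI-dC); 15 min compound preincubation; discontinuous kinetic read over 2 h at RT.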"}, "[11]": {"test": "Validation screen for inhibitors of Lassa infection (AID 463096; calls by dose curve)"}, "[12]": {"test": "Validation screen for small molecules that induce DNA re-replication in MCF 10A normal breast cells (AID 463097); note: nearly all actives have a fitted effect of over 60% in size", "method_in_brief": "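Read-out is Hoechst total nuclear intensity by fluorescence scanning imager, flagging increased high-DNA-content nuclei. Compounds were incubated with MCF 10A cells for 48 hr (37 C, 5% CO2) before 40 min staining.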"}, "[13]": {"test": "Quantitative high throughput screen for delayed death inhibitors of the malarial parasite plastid, 96 hour incubation (AID 488745);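 note: luciferase-expressing P. falciparum in erythrocytes at 2% hematocrit and 0.1% parasitemia; series mostly up to about 29 µM; nearly all actives have a fitted effect of over 70% in size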", "method_in_brief": "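Luciferase-expressing P. falciparum, infected RBCs 2% Hct/0.1% parasitemia (final); 96 h cpd exposure, 37 C, 5% CO2; RPMI 1640 + 0.5% Albumax, bicarbonate, gentamycin. Readout: luminescence loss = growth inhibition.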"}, "[14]": {"test": "Quantitative high throughput screen for delayed death inhibitors of the malarial parasite plastid, 48 hour incubation (AID 488752); note: nearly all actives have a fitted effect of over 65% in size", "method_in_brief": "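Luciferase-expressing P. falciparum in RBCs, 2% Hct, 0.1% parasitemia final; RPMI 1640 + 0.5% Albumax; 48 h, 37 C, 5% CO2; luminescence readout, signal drop = growth inhibition.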"}, "[15]": {"target": "M-phase phosphoprotein 8 (Homo sapiens) (UniProt Q99549)", "sequence (Q99549 whole entry, looked up)": "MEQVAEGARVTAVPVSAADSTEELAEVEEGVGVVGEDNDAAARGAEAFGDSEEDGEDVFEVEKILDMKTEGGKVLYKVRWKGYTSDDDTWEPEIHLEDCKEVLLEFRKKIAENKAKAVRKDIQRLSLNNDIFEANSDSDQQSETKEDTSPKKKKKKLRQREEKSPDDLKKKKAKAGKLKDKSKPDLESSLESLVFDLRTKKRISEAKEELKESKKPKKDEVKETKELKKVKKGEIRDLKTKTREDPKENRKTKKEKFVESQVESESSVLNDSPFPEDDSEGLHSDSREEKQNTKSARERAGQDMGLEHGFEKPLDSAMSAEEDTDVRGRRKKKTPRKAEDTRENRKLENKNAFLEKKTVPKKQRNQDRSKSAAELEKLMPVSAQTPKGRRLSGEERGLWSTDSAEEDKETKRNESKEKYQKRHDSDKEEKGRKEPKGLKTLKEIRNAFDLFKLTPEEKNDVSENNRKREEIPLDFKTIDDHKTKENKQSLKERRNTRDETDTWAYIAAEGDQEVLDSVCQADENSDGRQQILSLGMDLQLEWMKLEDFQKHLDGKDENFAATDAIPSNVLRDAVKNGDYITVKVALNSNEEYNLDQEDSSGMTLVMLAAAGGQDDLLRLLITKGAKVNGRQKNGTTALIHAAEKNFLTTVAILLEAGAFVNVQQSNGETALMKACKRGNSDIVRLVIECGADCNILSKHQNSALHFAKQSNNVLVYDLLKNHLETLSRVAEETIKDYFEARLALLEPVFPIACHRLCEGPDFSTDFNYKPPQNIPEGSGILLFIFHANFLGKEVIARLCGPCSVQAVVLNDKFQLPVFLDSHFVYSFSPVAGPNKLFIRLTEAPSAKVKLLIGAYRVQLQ", "test": "qHTS Validation Assay for Inhibitors for MPP8 Chromodomain Interactions with Methylated Histone Tails (AID 488949); note: potency is the fitted concentration of half-maximal effect; nearly all actives have a fitted effect of over 55% in size", "method_in_brief": "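AlphaScreen proximity signal from streptavidin donor and Ni-chelate acceptor beads (10 ug/mL each) reported binding of MPP8 to trimethyl-K9 H3(1-18) peptide, both at 50 nM. The complex formed 30 min before a 30 min compound exposure at room temperature, in PBS pH 7.4.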"}, "[16]": {"target": "Transient receptor potential cation channel subfamily V member 1 (Homo sapiens) (UniProt Q8NER1)", "test": "HTS Assay for Compounds that Act as Enhancers of the Vanilloid Receptor 1 (AID 488979)", "method_in_brief": "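Calcium influx kinetics via Fluo-8 (480/520 nm) in TRPV1-expressing cells, 2000/well cultured overnight at 35.5C. Compound-alone read 3 min (agonist phase), followed by EC20 capsaicin challenge for 2 min (enhancer phase).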"}, "[17]": {"target": "Thyrotropin receptor (Homo sapiens) (UniProt P16473)", "sequence (P16473 whole entry, looked up)": "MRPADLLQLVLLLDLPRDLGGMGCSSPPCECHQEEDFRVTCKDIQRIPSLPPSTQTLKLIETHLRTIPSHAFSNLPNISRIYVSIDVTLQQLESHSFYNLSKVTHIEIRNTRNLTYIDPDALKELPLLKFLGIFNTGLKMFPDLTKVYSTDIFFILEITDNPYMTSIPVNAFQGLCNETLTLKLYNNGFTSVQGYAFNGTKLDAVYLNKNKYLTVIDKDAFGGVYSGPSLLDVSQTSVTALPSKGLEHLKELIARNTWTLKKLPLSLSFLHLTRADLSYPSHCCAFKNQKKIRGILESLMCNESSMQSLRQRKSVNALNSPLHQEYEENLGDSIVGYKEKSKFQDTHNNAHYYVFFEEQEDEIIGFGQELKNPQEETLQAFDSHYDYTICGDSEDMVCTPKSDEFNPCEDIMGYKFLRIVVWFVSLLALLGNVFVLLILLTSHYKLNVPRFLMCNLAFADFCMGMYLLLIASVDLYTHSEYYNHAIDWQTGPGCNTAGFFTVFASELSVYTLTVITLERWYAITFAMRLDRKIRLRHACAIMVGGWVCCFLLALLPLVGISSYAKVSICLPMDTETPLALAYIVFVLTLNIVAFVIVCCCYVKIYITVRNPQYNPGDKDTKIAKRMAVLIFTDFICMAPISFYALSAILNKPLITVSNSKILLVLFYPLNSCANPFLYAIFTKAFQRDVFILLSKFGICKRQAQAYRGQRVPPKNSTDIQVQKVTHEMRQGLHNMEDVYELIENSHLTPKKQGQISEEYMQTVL", "test": "qHTS Assay for Antagonists of the Thyroid Stimulating Hormone Receptor (AID 488980); note: series mostly up to about 58 µM", "method_in_brief": "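Inhibition of cAMP raised by EC80 TSH (4 nM final) was read by HTRF, with lysate cAMP competing against cAMP-d2 for cryptate antibody after 30 min at room temperature. The cells were transfected HEK293 held in phosphodiesterase inhibitor RO 20-1724 at 70 uM.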"}, "[18]": {"target": "Thyrotropin-releasing hormone receptor (Homo sapiens) (UniProt P34981)", "sequence (P34981 whole entry, looked up)": "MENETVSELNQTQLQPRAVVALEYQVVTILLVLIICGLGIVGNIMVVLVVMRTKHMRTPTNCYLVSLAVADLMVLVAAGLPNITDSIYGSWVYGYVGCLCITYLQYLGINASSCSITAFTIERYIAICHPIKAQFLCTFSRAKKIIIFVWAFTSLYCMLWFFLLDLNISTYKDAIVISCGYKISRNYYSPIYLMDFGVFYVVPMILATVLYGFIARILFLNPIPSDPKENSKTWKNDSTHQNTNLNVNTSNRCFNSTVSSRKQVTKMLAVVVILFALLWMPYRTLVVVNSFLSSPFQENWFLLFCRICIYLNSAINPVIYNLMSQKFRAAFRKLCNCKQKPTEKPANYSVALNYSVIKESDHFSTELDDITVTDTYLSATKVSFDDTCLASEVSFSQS", "test": "qHTS for Small Molecule Agonists and Allosteric Enhancers of Human TRH Receptor: Validation Screen for Agonists (AID 493127;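 active = calcium activation more than 3 SD above the typical response in the agonist read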)", "conditions": "TRH receptor agonist cell assay; at 2 µM; hits give high values", "method_in_brief": "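Read-out: intracellular calcium release measured kinetically by FDSS (fluo-8, ex 480/em 530 nm), 1 reading/s after a 10-cycle baseline. TRHR cells, 2000/well, cultured 18 h at 33.5C, dye-loaded at room temp. Compound-evoked positive calcium signal flags agonists.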"}, "[19]": {"target": "Galactokinase (Homo sapiens) (UniProt P51570)", "sequence (P51570 whole entry, looked up)": "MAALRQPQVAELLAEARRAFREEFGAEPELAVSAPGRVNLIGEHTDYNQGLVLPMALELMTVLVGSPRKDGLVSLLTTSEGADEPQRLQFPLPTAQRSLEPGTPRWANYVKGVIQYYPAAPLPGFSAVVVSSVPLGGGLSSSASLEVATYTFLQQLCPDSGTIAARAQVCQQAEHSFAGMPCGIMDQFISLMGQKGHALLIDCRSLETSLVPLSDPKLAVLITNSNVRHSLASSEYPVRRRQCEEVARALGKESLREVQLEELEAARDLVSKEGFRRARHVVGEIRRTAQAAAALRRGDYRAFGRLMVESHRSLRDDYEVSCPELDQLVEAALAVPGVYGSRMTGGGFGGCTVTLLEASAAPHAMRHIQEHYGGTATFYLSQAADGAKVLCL", "test": "qHTS Validation Assay for Inhibitors of Human Galactokinase (GALK) (AID 493189)", "method_in_brief": "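Inhibition was measured as remaining ATP, detected by luciferase luminescence after a 1 h room-temperature reaction. Final conditions: 5 nM GALK, 100 uM galactose, 35 uM ATP, pH 8.0 HEPES buffer.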"}, "[20]": {"test": "qHTS for Inhibitors of the Functional Ribonucleoprotein Complex (vRNP) of Lassa (LASV) Arenavirus: LASV Primary Screen - GLuc reporter signal (AID 1347082; calls by dose curve; tested in HEK293 reporter line; note: series mostly up to about 57 µM; nearly all actives have a fitted effect of over 60% in size)"}, "[21]": {"test": "qHTS for Inhibitors of the Functional Ribonucleoprotein Complex (vRNP) of Lassa (LASV) Arenavirus: Viability assay - alamar blue signal for LASV Primary Screen (AID 1347083; calls by dose curve; tested in HEK293 reporter line; note: series mostly up to about 57 µM; nearly all actives have a fitted effect of over 80% in size)"}, "[22]": {"test": "qHTS for Inhibitors of the Functional Ribonucleoprotein Complex (vRNP) of Lymphocytic Choriomeningitis Arenaviruses (LCMV): Viability assay - alamar blue signal for LCMV Primary Screen (AID 1347085; calls by dose curve; tested in HEK293 reporter line; note: series mostly up to about 57 µM; nearly all actives have a fitted effect of over 80% in size)"}, "[23]": {"target": "Nucleoprotein (Lymphocytic choriomeningitis virus (strain Armstrong)) (UniProt P09992)", "sequence (P09992 whole entry, looked up)": "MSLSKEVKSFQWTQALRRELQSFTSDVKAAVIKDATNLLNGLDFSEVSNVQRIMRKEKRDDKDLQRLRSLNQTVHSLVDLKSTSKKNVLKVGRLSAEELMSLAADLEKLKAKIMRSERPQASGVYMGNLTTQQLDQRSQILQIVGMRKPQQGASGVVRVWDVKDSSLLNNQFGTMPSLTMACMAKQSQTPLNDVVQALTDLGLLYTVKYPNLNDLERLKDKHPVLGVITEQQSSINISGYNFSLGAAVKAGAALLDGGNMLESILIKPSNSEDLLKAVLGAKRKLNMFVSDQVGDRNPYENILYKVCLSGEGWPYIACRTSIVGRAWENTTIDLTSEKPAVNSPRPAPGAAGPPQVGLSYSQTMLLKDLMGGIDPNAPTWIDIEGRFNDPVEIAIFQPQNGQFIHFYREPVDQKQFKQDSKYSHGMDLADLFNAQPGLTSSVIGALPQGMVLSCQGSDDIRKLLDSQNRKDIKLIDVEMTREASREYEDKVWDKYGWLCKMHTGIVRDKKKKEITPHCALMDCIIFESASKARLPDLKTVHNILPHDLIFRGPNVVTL", "test": "qHTS for Inhibitors of the Functional Ribonucleoprotein Complex (vRNP) of Lymphocytic Choriomeningitis Arenaviruses (LCMV): LCMV Primary Screen - GLuc reporter signal (AID 1347086; calls by dose curve; note: series mostly up to about 57 µM; nearly all actives have a fitted effect of over 70% in size)"}, "[24]": {"target": "N-terminal Xaa-Pro-Lys N-methyltransferase 1 (Homo sapiens) (UniProt Q9BV86)", "sequence (Q9BV86 whole entry, looked up)": "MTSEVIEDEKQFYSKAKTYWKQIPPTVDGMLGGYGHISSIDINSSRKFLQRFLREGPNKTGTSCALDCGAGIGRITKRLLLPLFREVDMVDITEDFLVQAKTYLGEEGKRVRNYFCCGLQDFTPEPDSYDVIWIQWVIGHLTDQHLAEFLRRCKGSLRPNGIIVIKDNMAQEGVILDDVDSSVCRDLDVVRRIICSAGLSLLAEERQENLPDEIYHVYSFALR", "test": "qHTS Assay for Inhibitors of N-terminal methyltransferase 1 (NTMT1): LOPAC validation of the NTMT1 SAHH-coupled ThioGlo3 Assay (AID 1347143);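 note: SAH from peptide methylation measured as thiol fluorescence via SAHH coupling and ThioGlo3; nearly all actives have a fitted effect of over 70% in size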", "method_in_brief": "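NTMT1 125nM + cpds (various conc.), 1 min RT; add SAM 100uM/SAHH 10uM/ThioGlo3 15uM (addition mix). SAHH-coupled thiol detection, Ex340/Em450, t0 and 30 min RT; signal normalized to background. LOPAC 1280-cpd pilot.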"}}, "note": "A number with no mark means an inactive call. Inconclusive results are not listed. Where a call stands in place of a potency, no number is given. Active and inactive are the calls of the source. Unless noted, calls come from the whole dose curve; as a rule, active = well fitted curve in the direction sought with a large enough effect; inconclusive = small, poorly fitted or top-dose-only effect, or another doubt; inactive = no such curve, though single readings can be large; an effect the other way counts as inactive or inconclusive.", "data": [{"smiles": "CC(=O)OCC1=C(C(=O)[O-])N2C(=O)[C@@H](NC(=O)CCC[C@@H](N)C(=O)[O-])[C@H]2SC1.[Zn+2]", "values": [{"measurement": "outcome", "setting": "[1]", "value": "inactive"}, {"measurement": "Potency", "setting": "[2]", "value": "inactive"}, {"measurement": "Potency", "setting": "[3]", "value": "inactive"}, {"measurement": "outcome", "setting": "[4]", "value": "inactive"}, {"measurement": "Potency", "setting": "[5]", "value": "inactive"}, {"measurement": "Potency", "setting": "[6]", "value": "inactive"}, {"measurement": "Potency", "setting": "[7]", "value": "inactive"}, {"measurement": "outcome", "setting": "[8]", "value": "inactive"}, {"measurement": "outcome", "setting": "[9]", "value": "inactive"}, {"measurement": "Potency", "setting": "[10]", "value": "inactive"}, {"measurement": "Potency", "setting": "[11]", "value": "inactive"}, {"measurement": "Potency", "setting": "[12]", "value": "inactive"}, {"measurement": "Potency", "setting": "[13]", "value": "inactive"}, {"measurement": "Potency", "setting": "[14]", "value": "inactive"}, {"measurement": "Potency", "setting": "[15]", "value": "44.7 µM (active)"}, {"measurement": "outcome", "setting": "[16]", "value": "inactive"}, {"measurement": "outcome", "setting": "[17]", "value": "inactive"}, {"measurement": "activation", "setting": "[18]", "value": 1.25, "unit": "%"}, {"measurement": "outcome", "setting": "[19]", "value": "inactive"}, {"measurement": "Potency", "setting": "[20]", "value": "inactive"}, {"measurement": "Potency", "setting": "[21]", "value": "inactive"}, {"measurement": "Potency", "setting": "[22]", "value": "inactive"}, {"measurement": "Potency", "setting": "[23]", "value": "inactive"}, {"measurement": "outcome", "setting": "[24]", "value": "inactive"}]}]}
